Assay results from PubChem BioAssay.
The source made the active and inactive calls.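 The calls were made as follows: active = inhibition at or above 50% relative to wild type and mutant plate controls; inactive = inhibition below 50%.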

experiment: loss of swimming-algae plug formation – whole organism, Chlamydomonas reinhardtii, WT vs cilia-less mutant, absorbance, 96-well, primary screen (AID 463189); settings: Chlamydomonas reinhardtii gravitaxis, OD600 absorbance, 2 days; at 10 µM; hits give high values;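 also: 0% = wild type cc124 cells in DMSO and 100% = ciliumless bld1 mutant cells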

SMILES	inhibition
Nc1ncnc2c1ncn2[C@@H]1O[C@H](C(=O)NC2CC2)[C@H](O)C1O (stereo not given in full)	7.98% (inactive)
COc1cc2c(CCNC(C)=O)c[nH]c2cc1O	-0.037% (inactive)
NNCCc1ccccc1	3.74% (inactive)
Cc1cc(N)c2ccccc2[n+]1CCCCCCCCCC[n+]1c(C)cc(N)c2ccccc21	147% (active)
CC(=O)O[C@H]1C(=O)[C@@]2(C)C([C@H](OC(=O)c3ccccc3)[C@]3(O)C[C@H](OC(=O)[C@H](O)[C@@H](NC(=O)c4ccccc4)c4ccccc4)C(C)=C1C3(C)C)[C@]1(OC(C)=O)CO[C@@H]1C[C@@H]2O (stereo not given in full)	8.47% (inactive)
C=C(C)C1CC=C(C(=O)O)CC1 (stereo not given)	1.75% (inactive)
CC#C[C@]1(O)CC[C@H]2[C@@H]3CCC4=CC(=O)CCC4=C3[C@@H](c3ccc(N(C)C)cc3)C[C@@]21C	1.39% (inactive)
O=c1c2ccccc2nc2n1CCc1c-2[nH]c2ccccc12	2.73% (inactive)
COC(=O)C(C)(N)Cc1ccc(O)cc1 (stereo not given)	9.13% (inactive)
O=c1c(O)c(-c2cc(O)c(O)c(O)c2)oc2cc(O)cc(O)c12	9.46% (inactive)
N=C(N)c1ccc(N)cc1	28.5% (inactive)
C=CCc1ccccc1OCC(O)CN[C@]1(C)CCC[C@H](C(C)(C)NC(=O)CBr)C1 (stereo not given in full)	16.4% (inactive)
NC(=O)c1cnccn1	1.54% (inactive)
C=CCN1CCc2cc(O)c(O)cc2C(c2ccccc2)C1 (stereo not given)	8.31% (inactive)
CCN(CC)CCCC(C)Nc1ccnc2cc(Cl)ccc12 (stereo not given)	0.95% (inactive)
CNC(=O)[C@H]1O[C@@H](n2cnc3c(N)ncnc32)C(O)[C@H]1O (stereo not given in full)	1.69% (inactive)
O=c1ccc2ccc(O)c(O)c2o1	-4.31% (inactive)
CN(C)C(N)=NCCC[C@H](N)C(=O)O	11.1% (inactive)
O=C(O)c1ccccc1Nc1ccccc1	8.09% (inactive)
NS(=O)(=O)c1cc2c(cc1Cl)NC(C1CC3C=CC1C3)NS2(=O)=O (stereo not given)	-0.288% (inactive)

SMILES	inhibition
Oc1cc2c(cc1O)CN(C(=S)NCCc1ccc(Cl)cc1)CCC2	23.4% (inactive)
COc1ccccc1N1CCN(CCCCNC(=O)c2ccc3ccccc3c2)CC1	6.15% (inactive)
COc1cc2c(cc1OC)[C@@H](c1ccccc1)CN(C)CC2	8.36% (inactive)
NC(=O)NO	-5.8% (inactive)
N[C@H](C(=O)O)c1cc(O)cc(O)c1	-2.67% (inactive)
CNC1(C)C2CCC(C2)C1(C)C (stereo not given)	2.45% (inactive)
COC1(C2=NCCN2)COc2ccccc2O1 (stereo not given)	7.5% (inactive)
CCCc1c(OCCCOc2ccc(OCC(=O)O)cc2)ccc(C(C)=O)c1O	0.316% (inactive)
O=C(O)CN(CCOCCOCCN(CC(=O)O)CC(=O)O)CC(=O)O	3.4% (inactive)
CC[C@H](C)C(=O)O[C@H]1CCC=C2C=C[C@H](C)[C@H](CC[C@@H]3C[C@@H](O)CC(=O)O3)[C@H]21	9.46% (inactive)
COc1cc(=O)n(C)c2c(OCC(O)C(C)(C)O)cccc12 (stereo not given)	-8.37% (inactive)
NCC(O)C1CCCCCCC1 (stereo not given)	2.73% (inactive)
COc1cc(Cc2cnc(N)nc2N)cc(OC)c1OC	0.332% (inactive)
CCCOc1ccccc1-c1nc2n[nH]nc2c(=O)[nH]1	-8.54% (inactive)
O=c1[nH]c2cc(Cl)ccc2c(O)c1-c1ccc(Oc2ccccc2)cc1	5.4% (inactive)
COc1ccccc1OCC(O)CN1CCN(CC(=O)Nc2c(C)cccc2C)CC1 (stereo not given)	8.13% (inactive)
COc1ccccc1N1CCN(CCCNc2cc(=O)n(C)c(=O)n2C)CC1	9.94% (inactive)
C[N+](C)(C)CCOC(=O)CCC(=O)OCC[N+](C)(C)C	-7.41% (inactive)
CCCn1c(=O)c2c(ncn2C)n(CCC)c1=O	6.81% (inactive)
c1ccc(C2CN3CCSC3=N2)cc1 (stereo not given)	45.3% (inactive)
